Compound activity (PubChem BioAssay)
In the library only some 2.4% were active in any assay of this set; here they are far more common.
EP2 modulator = EP2 receptor modulators, cAMP readout, primary screen, cell-based, HTRF cAMP, PGE2 stimulation | EP2-expressing cells, cAMP HTRF FRET, PGE2 co-stimulation | induction, % at 25 µM | hit rate 0.83% among 260,000;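 active = compounds whose cAMP rise, as percent of the full-agonist control response, exceeds 60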;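 note: rat C6 glioma line stably carrying human EP2 under a CMV promoter; the protocol text gives 20 µM as final concentration; 100% = response of wells given 1 µM PGE2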
S1P4 agonist = S1P4 receptor agonists, primary screen, cell-based. Sphingosine 1-phosphate receptor 4 (Homo sapiens), O95977. S1P4-expressing cell line, agonist reporter assay. activation, % at 4.98 µM. hit rate 0.35% among 220,000. AID 1509, 2009; in the data active = activation above about 11%;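 note: 0% = DMSO vehicle and 100% = reference agonist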
S1P3 antag = S1P3 receptor antagonists, primary screen, cell-based | Sphingosine 1-phosphate receptor 3 (Homo sapiens), Q99500 | CHO S1P3 NFAT-BLA reporter, FRET fluorescence, antagonist mode | inhibition, % at 4.98 µM | hit rate 0.27% among 170,000;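 active = inhibition above the plate cutoff, the mean inhibition of test wells on that plate plus 3 SD, cut at about 28% in these data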;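 note: cells challenged with S1P at its EC80 of 0.8 µM; blue over green emission ratio from cleaved BLA substrate after 4 h stimulation; 0% = S1P-stimulated wells and 100% = unstimulated DMSO-only wells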
Target sequence (Q99500 whole entry, looked up): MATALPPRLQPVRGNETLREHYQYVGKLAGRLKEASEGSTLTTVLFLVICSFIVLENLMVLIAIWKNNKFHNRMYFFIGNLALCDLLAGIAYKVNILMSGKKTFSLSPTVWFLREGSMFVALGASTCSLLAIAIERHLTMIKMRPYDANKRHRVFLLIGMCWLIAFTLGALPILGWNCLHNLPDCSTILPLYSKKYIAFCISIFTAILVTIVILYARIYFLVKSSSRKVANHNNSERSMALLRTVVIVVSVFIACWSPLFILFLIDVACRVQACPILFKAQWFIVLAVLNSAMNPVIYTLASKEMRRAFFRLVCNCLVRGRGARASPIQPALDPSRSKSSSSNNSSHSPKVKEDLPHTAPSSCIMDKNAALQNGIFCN
Insulin prom inh = inhibitors of insulin promoter-driven GFP, primary screen, imaging, TRM-6 cells (human fetal islet line), eGFP reporter, cell count | reporter expression induced with tamoxifen | inhibition, % at 2 µM | hit rate 0.9% among 130,000 | AID 1273, 2008;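 active = inhibition above the mean plus 3 SD, with well images judged a real hit on visual review, cut at about 60% in these data, passing the limit was not always enough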
S1P4 antag = S1P4 receptor antagonists, primary screen, cell-based. hit rate 0.26% among 220,000. inhibition, % at 4.98 µM. S1P4-expressing cells, antagonist mode, reporter read-out. Sphingosine 1-phosphate receptor 4 (Homo sapiens), O95977; in the data active = inhibition above about 29%;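 note: 0% = wells stimulated with agonist and 100% = vehicle wells without agonist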
EP2 antag = human EP2 receptor antagonists, primary screen, TR-FRET cAMP, C6 glioma cells. AID 1422, 2008. C6 glioma cells expressing human EP2; cells stimulated with saturating PGE2. inhibition, % at 25 µM. hit rate 0.52% among 260,000. Prostaglandin E2 receptor EP2 subtype (Homo sapiens), P43116;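 active = percent inhibition above 40 after rounding to a whole number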;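 note: rat C6 glioma host cells with rolipram phosphodiesterase inhibitor present; the protocol text gives 20 µM as final concentration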
EP2 confirm = cAMP induction in EP2, EP4, beta2-AR and parental cells, confirmation, counter-screen for EP2 modulator project, cell-based, five parallel assays, C6 glioma, HEK293; shares compounds with EP2 modulator; cAMP HTRF induction; plus low (about EC15) PGE2 agonist; calls only at 20 µM (by protocol); hit rate 47% among 1,300; AID 1080, 2008;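 active = cAMP induction above 50% in the main assay while under 30% in all four parallel counter assays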;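 note: rat C6 glioma cells stably expressing human EP2 receptor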
An asterisk follows results filed as active; i = inactive; nt = not tested or not shown; + = active, no number; ! = not confirmed by another sample.

SMILES	EP2 modulator	S1P4 agonist	S1P3 antag	Insulin prom inh	S1P4 antag	EP2 antag	EP2 confirm
COc1ccc2nc3c(cc2c1)CN(CC1CC1)C(=O)CO3	-34	nt	nt	nt	nt	7	nt
Cc1cc2cc(CN(Cc3nnnn3C3CCCCC3)CC3CCCO3)c(=O)[nH]c2cc1C (stereo unspecified)	65*!	-1	-44	3	-5	7	i
Fc1ccc(C(c2ccc(F)cc2)N2CCN(C/C=C/c3ccccc3)CC2)cc1	46	-1	-7	33	-3	8	i
COc1ccc(C(C(=O)NC2CCCC2)N(C(=O)c2ccco2)c2ccc3c(c2)CCC3)cc1OC (stereo unspecified)	-47	nt	nt	nt	nt	12	nt
CN(C)C(=O)Cn1cc(I)c(=O)[nH]c1=O	6	nt	nt	nt	nt	6	nt
COc1cc2c(cc1CN1C[C@@H]3CCCN3C[C@H]1Cc1ccccc1)OCO2	-11	nt	nt	nt	nt	7	nt
Cc1noc(C)c1CSc1ncnc2sc3c(c12)CCC3	68*	-1	18	nt	-12	5	i
OC1(c2ccc(Cl)cc2)CN(c2ccccc2)C2=[N+]1CCS2 (stereo unspecified)	68*	1	9	33	-12	4	+
CCN=C1S/C(=C\c2cc(OCC)c(O)cc2Br)C(=O)N1CC	49	1	1	50	-23	11	nt
O=C(c1ccco1)N1CCN(C(=O)c2ncoc2-c2ccccc2F)CC1	-32	nt	nt	nt	nt	10	nt
CCOc1ccc(CN2CCc3c(nc(N4CC(C)OC(C)C4)[nH]c3=O)C2)cc1OC (stereo unspecified)	2	nt	nt	nt	nt	nt	nt
CC(Sc1nnc(-c2cccs2)n1Cc1ccccc1)C(=O)NCc1ccc2c(c1)OCO2 (stereo unspecified)	70*	0	nt	-29	2	2	i
CCSc1ccccc1C(=O)Nc1ccc([N+](=O)[O-])cc1OC	66*	0	-9	nt	4	0	i
CC(O)c1nc2cc3ccccc3cc2[nH]1 (stereo unspecified)	-55	nt	nt	nt	nt	10	nt
Clc1ccccc1Cn1c(/C=C/c2ccco2)nc2ccccc21	71*	2	9	-17	-19	9	i
COc1ccc(CSC2=C(C#N)C(=O)NC3(CCCCC3)S2)cc1	54	nt	nt	nt	nt	37	i
O=C(Cn1ncc2cccn2c1=O)Nc1ccccc1-c1ccccc1	-21	nt	nt	nt	nt	6	nt
CC(C)n1c(=O)oc2cc(S(=O)(=O)N(Cc3ccccn3)C3CC3)ccc21	-17	nt	nt	nt	nt	7	nt
COC(=O)c1c(NC(=O)Cc2cccs2)sc2c1CCCC2	55	-1	-9	nt	-7	14	i
CC(C)c1nc(Cl)c(C#N)c2c1CSC(C)(C)C2	73*	0	12	0	-15	5	+
COc1ccc(C(=O)O)cc1NC(=S)NC(=O)c1ccc(-c2ccc(Cl)cc2)o1	95*	-2	-17	0	10	8	+
CCc1ccc2nc(-c3cccc(C)c3)nc(SCC(=O)NCC3CCCO3)c2c1 (stereo unspecified)	86*	0	nt	-32	-6	11	i
CC(Sc1cnc2ccccc2n1)C(=O)O (stereo unspecified)	68*	2	nt	-56	4	19	i
CCOC(=O)CCN(Cc1sccc1C)S(=O)(=O)c1ccc(F)cc1	81*	0	nt	-77	14	2	i
CN=C(Nc1cc(C)nn1CCC#N)c1ccccc1	0	0	-18	nt	4	7	nt
SMILES	EP2 modulator	S1P4 agonist	S1P3 antag	Insulin prom inh	S1P4 antag	EP2 antag	EP2 confirm
CCOC(=O)c1c(NC(=O)c2ccc(-n3cnnn3)cc2)sc2c1CCCC2	58	1	-4	-56	8	7	+
COc1cc2cc(CN(C(=O)c3ccccc3F)C3CCCC3)c(=O)[nH]c2cc1OC	-2	nt	nt	nt	nt	14	nt
COc1ccc(-c2cc(C(F)(F)F)nc(SCC(=O)Nc3ccc(C(C)=O)cc3)n2)cc1OC	3	nt	nt	nt	nt	7	nt
O=C(CCCCCNc1n[nH]c(=O)[nH]c1=O)OCc1ccccc1	-8	nt	nt	nt	nt	12	nt
CC(=O)OC[C@@]1(O)C[C@@]23CCC4c5ccoc5CC[C@]4(C)C2CC[C@@H]1C3 (stereo partly specified)	69*	nt	nt	nt	nt	9	i
Cc1c(C(=O)N2CCOCC2)sc(NC(=O)COc2ccc(Cl)cc2)c1C#N	-4	nt	nt	nt	nt	12	nt
Cc1nc2ccccc2c(=O)n1CCCN1CCOCC1	34	0	0	nt	-4	4	nt
OCCNCc1ccc2c(c1)OCO2	-28	nt	nt	nt	nt	9	nt
CCOC(=O)c1cc2sc(C)cc2n1C(C)C(=O)OCC (stereo unspecified)	65*	-1	76*	26	-20	7	i
CC(/C=C1\SC(=S)N(c2ccc(C(=O)O)cc2)C1=O)=C\c1ccccc1	14	0	2	nt	-3	5	nt
Cc1ccc(C)c2[nH]c(=O)c(C3C(C#N)=C(N)Oc4c3ccc3ccccc43)cc12 (stereo unspecified)	-36	nt	nt	nt	nt	19	nt
COc1cnc(N(C)C)nc1Sc1cccc(Cl)c1	76*	-1	nt	16	-4	11	+
C/C(=N\N=C(c1ccccc1)c1ccccc1)c1ccco1	81*	1	-9	30	-3	7	+
CCSc1nc2ccccc2c(=O)n1CCc1ccc(OC)c(OC)c1	31	1	-13	nt	-6	8	nt
OCCOCCN1CCN(C(c2ccccc2)c2ccc(Cl)cc2)CC1 (stereo unspecified)	15	3	12	-33	-12	20	nt
Cc1ccc(OCc2n[nH]c(=S)n2Cc2ccccc2)cc1	62*	0	-5	nt	-7	14	i
CC1(C)Oc2ccc(C(=O)N3CCOCC3)cc2N(CC(=O)N2CCOCC2)C1=O	74*	0	8	-21	-14	19	i
O=C1c2cccc3c(Br)ccc(c23)C(=O)N1c1ccc(N2CCOCC2)cc1	-3	nt	nt	nt	nt	9	nt
O=C(COC(=O)CC1Sc2ccccc2NC1=O)NCc1ccc2c(c1)OCO2 (stereo unspecified)	-41	nt	nt	nt	nt	15	nt
CCOC(=O)c1c(NC(=O)CSc2nnc(N)s2)sc(C)c1-c1ccc(C)cc1	65*	0	0	nt	-11	7	+
Cc1ccc2nc(Nc3ccc4[nH]c(=O)[nH]c4c3)c(-n3nc(C)cc3C)nc2c1	86*	3	24	28	8	7	i
FC(F)(F)c1nc(=S)c2ccccc2[nH]1	71*	0	-16	7	1	17	i
